Compound activity (PubChem)
Most compounds without a hit are left out; they make up all but 8.8% or so of the library.
IL1B secr inh: qHTS for Inhibitors of Inflammasome Signaling: IL-1-beta AlphaLISA Primary Screen; THP-1 LPS/ATP IL-1B secretion, AlphaLISA, 16 h; active compounds read low; activity change, % at 57.5 µM; 360,000 tested, 4.7% active; in the data active = activity change below about -50%; inconclusive = mostly about -30% to -49%
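THP-1 cells pretreated 1 hr with compounds (up to 57.5 uM final), then stimulated with LPS (250 ng/mL final) plus ATP (1.25 mM final); secreted IL-1B measured by AlphaLISA after 16 hr, decreased signal indicating inhibition.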
KB-V1 MDR tox: qHTS assay for MDR1-selective chemotherapeutics: Primary screen using the drug-selected MDR subline cells KB-V1. KB-V1 MDR cells viability, CellTiter-Glo, 72 h. Potency, µM (doses to about 46.1 µM), most hits filed as cytotoxic. AID 1347076, 2019. 400,000 tested, 3.4% active; also: potency is read from the fitted curve at half-maximal effect; nearly all actives have a fitted effect of over 60% in size
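Cells of the MDR subline KB-V1 are plated, dosed with compound at multiple concentrations, and incubated 72 h at 37 degrees C; CellTiter-Glo is then added and luminescence read after 10 min.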
KB-3-1 tox: qHTS assay for MDR1-selective chemotherapeutics: Primary screen using the parental adenocarcinoma cell KB-3-1 | KB-3-1 viability, CellTiter-Glo ATP luminescence, 72 h | Potency, µM (series often up to 46.1 µM), actives largely listed as cytotoxic | 400,000 tested, 1.4% active | AID 1347075, 2019; also: potency is read from the fitted curve at half-maximal effect; nearly all actives have a fitted effect of over 60% in size
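Multi-concentration cytotoxicity screen in KB-3-1 cells grown in DMEM lacking phenol red with 10% FBS. After 72 h at 37 °C with compound, ATP-dependent luminescence was recorded.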
HT1080 IDH1KD tx: qHTS for induction of synthetic lethality in tumor cells producing 2HG: qHTS for the HT-1080-IDH1KD cell line; HT-1080 IDH1 knockdown viability, ATP luminescence, 48 h; AID 686971, 2013; Potency, µM (top dose mostly 46.1 µM), inactives show top-dose activity, negative = toxicity, hits mostly cytotoxic; 360,000 tested, 2% active;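 also: potency is read from the fitted curve at half-maximal effect; 0% = DMSO wells and -100% = cell-free medium wells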
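% activity derives from luminescence (CellTiter-Glo), normalised to DMSO and no-cell wells. HT-1080-IDH1KD cells, 750/well, had 48 h compound exposure at 37 °C.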
HT1080NT lethal: qHTS for induction of synthetic lethality in tumor cells producing 2HG: qHTS for the HT-1080-NT fibrosarcoma cell line. 360,000 tested, 1.6% active. HT-1080-NT fibrosarcoma viability, CellTiter-Glo ATP luminescence, 48 h. Potency, µM (series often up to 46.1 µM), for inactives: at the highest dose activity, negative = less viability, actives largely listed as cytotoxic;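 also: NT is the 2HG producing partner of a matched IDH1 knockdown line; potency is read from the fitted curve at half-maximal effect; 0% = DMSO-treated cells and -100% = media-only wells without cells; nearly all actives have a fitted effect of over 55% in size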
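Viability by CellTiter-Glo luminescence after 48 h compound exposure at 37C of HT-1080-NT cells (750/well, RPMI, 5% FBS). % activity scaled between DMSO wells and medium-only wells, then curve-fitted and categorized by curve class.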
Active calls of the source: *; i = inactive; ? = inconclusive; nt = no result shown; ! = not active in a repeat; [ ] = dose if it differs, or a comment. Unless noted, calls follow the shape of the dose curve; as a rule, active = well fitted curve in the direction sought with a large enough effect; inconclusive = small, poorly fitted or top-dose-only effect, or another doubt; inactive = no such curve, though single readings can be large; an effect the other way counts as inactive or inconclusive. Unless noted, % is scaled to controls: 0 for no effect and ±100 for the full control effect.

SMILES | IL1B secr inh | KB-V1 MDR tox | KB-3-1 tox | HT1080 IDH1KD tx | HT1080NT lethal
Cc1ccc(NC(=O)COc2cccc3c2OC(C)(C)C3)c(O)c1 | -26.4 | 18.4µM* | i | 4.1% | 7.2%
COc1ccc(NCc2n[nH]c(=O)c3ccccc23)cc1 | 28.5 | i | i | -14.4% | -1.8%
CCN1C(=O)C(CC(=O)Nc2ccc(OC)cc2)N(CCCN2CCN(c3ccc(F)cc3)CC2)C1=S (stereo not drawn) | -13.3 | ? | ? | 18.4µM* | ?
CC1(C)CC(=O)C2=C(C1)OC(N)=C(C#N)C2c1ccoc1 (stereo not drawn) | 19.4 | ? | i | 2.4% | 2.7%
CCOC(=O)C1CCCN(C(=O)Cn2cccc2C(=O)c2ccccc2)C1 (stereo not drawn) | -0.6 | i | i | 1.5% | 3.2%
Cc1cccc2cc(CNCC3CCCO3)c(Cl)nc12 (stereo not drawn) | 0.0 | ? | i | -2.0% | 1.3%
CNc1nc(SC)nc2ccccc12 | -3.8 | i | i | 0.9% | 5.1%
CCOC(=O)C1(S(=O)(=O)c2ccccc2)CCN(Cc2ccc(Cl)cc2)CC1 | -26.3 | 10.3µM* | ? | -14.8% | 0.1%
Cc1ccc2c3c(cccc13)-c1ccccc1C2=O | -19.9 | ? | i | -21.2% | -3.3%
Cc1ccc2nc(-c3ccccn3)c(N)n2c1 | -4.1 | ? | i | ? | -26.9%
CCOc1cc(/C=C2\C(=O)ON=C2C)ccc1OCc1ccccc1 | -117.4* | ? | ? | ? | ?
CCc1cc(SC#N)cc(C)c1NC(=O)CCl | -101.3* | i | ? | ? | ?
O=C(/C=C/c1ccc(C(F)(F)F)cc1)OC(C(=O)NC1CC1)c1ccccc1 (stereo not drawn) | nt | i | i | nt | nt
CCOc1ccc(OCC)c(-c2c(=O)n(OCc3ccccc3C(=O)OC)c3ccccc3[n+]2[O-])c1 | -18.3 | 3.66µM* | i | -26.0% | -1.7%
CCN(CC)CCCNC(=O)c1cc2c(-c3ccc(Cl)cc3)nn(C)c2s1 | -80.7* | ? | ? | 23.1µM* | 20.6µM*
CC(C)(CNC(=O)c1ccc(-c2ccccc2Cl)o1)N1CCOCC1 | -55.6* | i | i | -10.4% | 1.4%
CCOC(=O)CC1(CC(=O)OCC)NC(=O)c2c(C)sc(C(=O)OCC)c2N1 | -11.0 | i | i | 1.3% | -2.2%
O=C(Nc1ccc(Cl)c(Cl)c1)Nc1nnc(CSc2ccccc2)s1 | ? | 14.6µM* | ? | -0.9% | -4.2%
CCOc1ccccc1C(=O)OC(C)C(=O)Nc1ccc(S(=O)(=O)N2CCCC2)cc1 (stereo not drawn) | -14.9 | i | i | -0.2% | 1.2%
Cc1cc(=O)[nH]c(SCC2COC3(CCCCC3)O2)n1 (stereo not drawn) | -7.5 | ? | i | -3.2% | 0.3%
Cc1ccc(-c2nc(C(Cl)Cl)c3ccccc3n2)cc1 | 203.2 | 20.6µM* | 20.6µM* | -21.4% | -15.8%
CCOC(=O)c1cccc(NC(=O)c2cc3c(=O)n(Cc4ccccc4)ccc3nc2C)c1 | nt | i | i | nt | nt
Cc1ccc(NC(=O)c2ccc(F)c(S(=O)(=O)N3CCOCC3)c2)cc1F | ? | 3.66µM* | i | ? | ?
Cc1ccc(C(c2nnnn2CCc2ccccc2)N2CCC(C)CC2)cc1 (stereo not drawn) | -63.5* | 18.4µM* | ? | ? | -29.4%
COc1cccc(-c2csc(N3CCN(C(=S)Nc4cccc(Cl)c4)CC3)n2)c1 | -80.9* | ? | i | ? | ?
SMILES | IL1B secr inh | KB-V1 MDR tox | KB-3-1 tox | HT1080 IDH1KD tx | HT1080NT lethal
CCc1ccc(OCC2c3cc(OC)c(OC)cc3CCN2C(=O)COc2ccccc2)cc1 (stereo not drawn) | nt | i | i | nt | nt
CC(C)(C)CC(C)(C)N=C1Nc2cc(Cl)c(Cl)cc2NC12C[C@H]1CCC(=O)N3CC[C@@H](C2)[C@@H]13 (stereo partly drawn) | -64.2* | ? | ? | -5.5% | -16.0%
CCCS(=O)(=O)NC(=O)C1(C)CCCN(C(=O)c2ccccc2OC(F)(F)F)C1 (stereo not drawn) | 33.5 | i | i | 0.0% | 20.1%
CC(C)Oc1ccc(Nc2ncnc3ccccc23)cc1 | -153.6* | ? | i | 1.5% | -1.7%
Cc1ccc(O)c(NC(=S)NC(=O)c2ccccc2Cl)c1 | -58.1* | i | i | ? | ?
O=C1C(=Cc2ccccn2)CCc2ccccc21 | -108.3* | ? | ? | ? | ?
O=C1C(Cl)=C(Nc2ccccc2)C(=O)c2ccccc21 | -107.0* | ? | ? | 2.4% | 2.3%
Cn1cc([N+](=O)[O-])c(C(=O)Nc2nc(-c3ccc(Cl)cc3)cs2)n1 | -120.4* | 13µM* | 6.51µM* | 3.26µM* | 2.91µM*
CCc1ccc(NC(=O)CN2C(=O)C3(SCC(=O)N3c3ccccc3)c3ccccc32)cc1 (stereo not drawn) | nt | i | i | nt | nt
CCOC(=O)c1cnc(-c2ccccc2O)nc1Cl | 12.7 | i | i | 15.0% | -14.9%
COC(=O)[C@H](CC(C)C)N(Cc1ccccc1)S(=O)(=O)N(Cc1ccc(OC)cc1)[C@@H](CC(C)C)C(=O)OC | 20.3 | 18.4µM*! | ? | -0.7% | 5.2%
O=C(CN1C(=O)c2ccccc2C1=O)Nc1ccc(S(=O)(=O)N2CCOCC2)cc1 | -4.6 | i | i | 13.8% | ?
CSc1cccc(NC(=O)CN2CCN(Cc3ccccc3C)S2(=O)=O)c1 | nt | i | i | nt | nt
Cc1cc(C)cc(OC(=O)CS(=O)c2ccc(C(F)(F)F)cc2[N+](=O)[O-])c1 (stereo not drawn) | -121.0* | ? | ? | 23.1µM* | 20.6µM*
CC(Sc1ccccc1)C(=O)NN=C1CCN(C)CC1 (stereo not drawn) | -2.2 | i | i | 14.6% | 7.1%
COc1ccc(C(=O)C2CCN(C(=S)NCCc3ccc(OC)c(OC)c3)CC2)cc1 | -10.5 | i | i | -20.9% | -3.7%
O=C(COc1ccc(Cl)cc1)Nc1ccc2c(c1)nc1n2CCOC1 | -2.0 | i | i | -4.8% | -0.4%
O=C(c1cccs1)N1CCc2c([nH]c3ccccc23)C1c1ccc(Cl)cc1 (stereo not drawn) | -4.6 | 11.6µM* | 11.6µM* | -21.2% | ?
CC(C)(C)NC(=O)C(c1ccncc1)N(C(=O)Cn1nnc(-c2ccc(F)cc2)n1)c1cccc(F)c1 (stereo not drawn) | 8.7 | i | i | 0.8% | 0.3%
